Measurements reported in PubChem BioAssay AID504334 (NMMLSC, 2011).

Assay: yeast AGP1-GFP fluorescence change, single-dose confirmation – cell-based, flow cytometry, S. cerevisiae, cherry pick set 3 (AID 504334);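 note: median GFP fluorescence per well by flow cytometry over the all cells gate; ratio of sample to mean DMSO control signal so DMSO = 100% not 0%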
Settings: S. cerevisiae AGP1-GFP strain, 3 h, at 10 µM, active compounds read high;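 active = response relative to DMSO over 150%; inconclusive = yeast strain with under 70 recorded events; inactive = the rest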

Percent response vs DMSO, inactive:
O=C(N/N=C/c1ccccc1)c1cccc2ccccc12 101%, Cc1ccc(C)c(Nc2ncnc(N)c2[N+](=O)[O-])c1 102%, CCCC(=O)Nn1cnc2c(c1=O)C1(CCCC1)Cc1ccccc1-2 101%, CNc1nc(N)c([N+](=O)[O-])c(Nc2ccccc2OC)n1 89.8%, C=CCNc1ncnc2ccccc12 102%, CCC(C)Nc1nc(N)c([N+](=O)[O-])c(Nc2cc(OC)ccc2OC)n1 (centres undefined) 98.8%, O=C1c2ccccc2C(=O)c2c1cccc2N(CCO)CCO 98.8%, O=C(Nc1ccccc1Cl)ON=C1c2ccccc2-c2ccccc21 99.1%, N#Cc1c(N)nc(N)nc1Nc1ccc(Br)cc1 98.4%, Cc1cc(C)c(NC(=O)CC(=O)c2ccccc2)c(Cl)c1 99.4%, COc1ccc(N/C(C)=C/C(=O)c2ccccc2)cc1 98.4%, CSc1nc(S(C)(=O)=O)nc2[nH]c(=O)[nH]c12 103%, Cn1c(NCCO)nc2c(c1=O)C1(CCCCC1)Cc1ccccc1-2 104%, O=C(O)CCCCCNc1ncnc2ccc(Br)cc12 101%, COc1ccc(NC(=O)ON=C2c3ccccc3-c3ccccc32)cc1 98.1%, COc1cccc(N/C=C/C(=O)c2ccc(C)cc2)c1 99.8%, CC(=O)Nn1cnc2c(c1=O)C1(CCCCC1)Cc1ccccc1-2 104%, Cc1ccc(C(=O)/C=C/Nc2cccc(O)c2)cc1 96.8%, Cc1ccc(C(=O)Nc2nc(-c3ccccn3)cs2)o1 102%, O=C(Nc1ccccc1)O/N=C1/CCCc2occc21 94.4%, O=C(Nc1nc(-c2ccccn2)cs1)c1ccccc1-n1cnnn1 100%, Cc1cccc(C)c1Nc1ncnc(N)c1[N+](=O)[O-] 102%, COC1=C/C(=C/c2c(N)n3cc(C)sc3nc2=O)C=CC1=O 100%, Cc1ccc2nc(-c3ccc(NC(=O)c4cccnc4)cc3)oc2c1 93.8%, Cc1ccc(NN2C(=O)C=C(c3ccccc3)C2=O)cc1 92.8%, Nc1nc(NCCOCCO)nc(Nc2cccc(F)c2)c1[N+](=O)[O-] 98.1%, OCCNc1ncnc2ccc(Br)cc12 101%, C/C(=C\C(=O)c1ccccc1)Nc1cccc(O)c1 97.1%, COc1cc(OC)cc(C(=O)Nc2ccc(-c3nc4ccccc4o3)cc2)c1 99.1%, C/C(=N\NC(=O)c1ccccc1)c1ccccc1F 105%, CNc1cccc2c1C(=O)c1ccccc1C2=O 100%, O=C(O)c1ccccc1-c1ccccc1C(=O)Nc1ccc(-c2nc3cc(Cl)ccc3o2)cc1 103%, COc1ccc(N/C=C/C(=O)c2ccc(Cl)cc2)cc1 98.1%, COc1cccc(N/C=C/C(=O)c2ccc(Cl)cc2)c1 93.8%, CNc1nc(N)c([N+](=O)[O-])c(Nc2cccc(Cl)c2)n1 104%, Cc1ccc2c(Cl)cc(Cl)c(O)c2n1 109%, CC(=O)Nc1ccc(-c2nc3ccccc3o2)cc1 96.8%, O=C(N/N=C/c1ccccc1O)c1cccc2ccccc12 99.8%, Brc1ccc2ncnc(NCc3ccccc3)c2c1 94.8%
